From the supplement of paper PMC11865577
Where a name gives a salt, the structure may show the parent alone.

System: SARS-CoV-2 low-rank motif (SARS-low)
Experiment: normalised indicator fluorescence (fraction of RNA + indicator signal without compound); higher = less displacement of indicator (weaker competition)
Settings: compound concentration: 5 uM; 30 min; indicator: TO-PRO-1 0.1 uM; RNA concentration: 0.1 uM
Method in brief: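 In 96-well plates, RNA was combined with a TO-PRO-1 or TO-PRO-3 indicator in 20 mM phosphate pH 7.0 containing 20 mM NaCl and 80 mM KCl. Each compound was added as 0.25 μL of a 1 mM DMSO stock, giving about 5 uM final, and fluorescence was read on an Infinite 200 PRO after 30 min (excitation 485 or 620 nm). Values are the blank-corrected indicator fluorescence (buffer plus indicator subtracted) divided by the signal of RNA plus indicator without compound, averaged over two independent experiments.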

| Compound | normalised indicator fluorescence |
| --- | --- |
| Cc1cccc(CC(=O)N2CCc3c2ccc(-c2cn(C)c4ncnc(N)c24)c3F)n1 | 1.06 |
| CC(=O)O[C@H]1C[C@@]2(C)[C@@H](C[C@@H](O)[C@H]3[C@@]4(C)CC[C@@H](O)[C@@H](C)[C@@H]4CC[C@@]32C)/C1=C(\CCC=C(C)C)C(=O)O [Sodium fusidate] | 1.11 |
| COC1=CC(=O)c2ccccc2C1=O [2-Methoxynaphthoquinone] | 1.19 |
| CC1=CC(=O)c2c(O)cccc2C1=O [Plumbagin] | 1.22 |
| CNc1ccc([N+](=O)[O-])c(Nc2ccc3[nH]ncc3c2)n1 | 1.01 |
| C[C@@H]1O[C@@H](Oc2c(-c3cc(O)c(O)c(O)c3)oc3cc(O)cc(O)c3c2=O)[C@H](O)[C@H](O)[C@H]1O [Myricetrin] | 0.999 |
| CC1=C[C@]2(O)O[C@@]3(CC2=C(C)C)[C@@H](C)CC[C@@H]13 [Curcumenol] | 1.11 |
| COc1ccc2c(c[n+](C)c3c4cc5c(cc4ccc23)OCO5)c1OC [Chelerythrine chloride] | 1.46 |
| Cc1oncc1C(=O)Nc1ccc(C(F)(F)F)cc1 [Leflunomide] | 1.07 |
| NC(=O)N/N=C/c1ccc([N+](=O)[O-])o1 [Furacilin] | 1.11 |
| Cc1c(C)c2c(c(C)c1O)CC[C@@](C)(CCC[C@H](C)CCC[C@H](C)CCCC(C)C)O2 [Vitamin E] | 1.07 |
| CC(=O)CCCCn1c(=O)c2c(ncn2C)n(C)c1=O [Pentoxifylline] | 1.23 |
| CC(C)OC(=O)CCC/C=C\C[C@@H]1[C@@H](CC[C@@H](O)CCc2ccccc2)[C@H](O)C[C@@H]1O [Latanoprost] | 1.12 |
| O=C(COc1ccc(Cl)cc1)NC1CCC(NC(=O)COc2ccc(Cl)cc2)CC1 (configuration not stated) | 1.05 |
| O=C(O)C(O)Cc1ccc(O)c(O)c1 (configuration not stated) [Sodium Danshensu] | 0.934 |
| CC(C)(O)[C@@H]1CC[C@](C)([C@H]2[C@@H](O)C[C@@]3(C)[C@@H]4C[C@H](O)[C@H]5C(C)(C)[C@@H](O[C@@H]6OC[C@@H](O)[C@H](O)[C@H]6O[C@@H]6O[C@H](CO)[C@@H](O)[C@H](O)[C@H]6O)CC[C@@]56C[C@@]46CC[C@]23C)O1 [Astragaloside III] | 1.03 |
| C[S+]([O-])c1ccc(-c2nc(-c3ccc(F)cc3)c(-c3ccncc3)[nH]2)cc1 (configuration not stated) | 1.04 |
| CC(=O)c1ccc(S(=O)(=O)NC(=O)NC2CCCCC2)cc1 [Acetohexamide] | 0.998 |

| Compound | normalised indicator fluorescence |
| --- | --- |
| O=c1c(O)c(-c2cc(O)c(O)c(O)c2)oc2cc(O)cc(O)c12 [Myricetin] | 0.808 |
| OC[C@H]1O[C@@H](Oc2ccc(O)cc2)[C@H](O)[C@@H](O)[C@@H]1O [Arbutin] | 1.1 |
| CCOc1cc(C(=O)N2CCC(N3CCN(C)CC3)CC2)ccc1Nc1ncc2c(n1)N(C1CCCC1)c1ccccc1C(=O)N2C | 1.2 |
| C[C@H]1[C@H](C)CC[C@]2(C(=O)O)CC[C@]3(C)C(=CC[C@@H]4[C@@]5(C)C[C@@H](O)[C@H](O)[C@@](C)(CO)[C@@H]5CC[C@]43C)[C@H]12 [Asiatic acid] | 1.08 |
| Oc1ccc(OC2CCCCO2)cc1 (configuration not stated) [Deoxyarbutin] | 1.17 |
| CN(C)CCCN1c2ccccc2CCc2ccc(Cl)cc21 [Clomipramine hydrochloride] | 1.07 |
| CC(C)N(CCCCOCC(=O)NS(C)(=O)=O)c1cnc(-c2ccccc2)c(-c2ccccc2)n1 [Selexipag] | 1.21 |
| C/C1=C/CC[C@H](C)C(=O)C[C@@H](C(C)C)C(=O)C1 [Curdione] | 1.15 |
| Cc1c(C)c2c(c(C)c1O)CCC(C)(C(=O)O)O2 (configuration not stated) [Trolox] | 1.24 |
| COC1=C(OC)C(=O)C(CCCCCCCCCCO)=C(C)C1=O [Idebenone] | 1.21 |
| [I-].[K+] [Potassium iodide] | 1.21 |
| CC1=NN(c2ccccc2)C(=O)C1 [Edaravone] | 1.13 |
| Nc1ncnc2c1ncn2[C@@H]1O[C@H](CO)[C@@H](O)[C@@H]1O [Vidarabine] | 1.11 |
| Nc1c(Br)cc(Br)cc1CN[C@H]1CC[C@H](O)CC1 [Ambroxol] | 0.985 |
| Oc1cc(O)c2c(c1)O[C@H](c1ccc(O)c(O)c1)[C@@H](O)C2 [Cianidanol] | 1.39 |
| COc1nc(-c2ccc3c(c2)OCO3)n(-c2ccc(NC(=O)CSc3ccccc3)cc2)n1 [SecinH3] | 1.55 |
| COc1ccc(O)cc1 [4-Methoxyphenol] | 1.12 |
| Oc1ccc(OCc2ccccc2)cc1 [Monobenzone] | 1.17 |

Same assay, conditions: compound concentration: 5 uM; 30 min; indicator: TO-PRO-3 0.5 uM; RNA concentration: 0.5 uM

| Compound | normalised indicator fluorescence |
| --- | --- |
| Cc1cccc(CC(=O)N2CCc3c2ccc(-c2cn(C)c4ncnc(N)c24)c3F)n1 | 1.05 |
| CC(=O)O[C@H]1C[C@@]2(C)[C@@H](C[C@@H](O)[C@H]3[C@@]4(C)CC[C@@H](O)[C@@H](C)[C@@H]4CC[C@@]32C)/C1=C(\CCC=C(C)C)C(=O)O [Sodium fusidate] | 1.04 |
| COC1=CC(=O)c2ccccc2C1=O [2-Methoxynaphthoquinone] | 1.12 |
| CC1=CC(=O)c2c(O)cccc2C1=O [Plumbagin] | 1.02 |
| CNc1ccc([N+](=O)[O-])c(Nc2ccc3[nH]ncc3c2)n1 | 1.14 |
| C[C@@H]1O[C@@H](Oc2c(-c3cc(O)c(O)c(O)c3)oc3cc(O)cc(O)c3c2=O)[C@H](O)[C@H](O)[C@H]1O [Myricetrin] | 1.07 |
| CC1=C[C@]2(O)O[C@@]3(CC2=C(C)C)[C@@H](C)CC[C@@H]13 [Curcumenol] | 1.05 |
| COc1ccc2c(c[n+](C)c3c4cc5c(cc4ccc23)OCO5)c1OC [Chelerythrine chloride] | 0.807 |
| Cc1oncc1C(=O)Nc1ccc(C(F)(F)F)cc1 [Leflunomide] | 1.12 |
| NC(=O)N/N=C/c1ccc([N+](=O)[O-])o1 [Furacilin] | 1.05 |
| Cc1c(C)c2c(c(C)c1O)CC[C@@](C)(CCC[C@H](C)CCC[C@H](C)CCCC(C)C)O2 [Vitamin E] | 1.16 |
| CC(=O)CCCCn1c(=O)c2c(ncn2C)n(C)c1=O [Pentoxifylline] | 1.05 |
| CC(C)OC(=O)CCC/C=C\C[C@@H]1[C@@H](CC[C@@H](O)CCc2ccccc2)[C@H](O)C[C@@H]1O [Latanoprost] | 1.2 |
| O=C(COc1ccc(Cl)cc1)NC1CCC(NC(=O)COc2ccc(Cl)cc2)CC1 (configuration not stated) | 0.94 |
| O=C(O)C(O)Cc1ccc(O)c(O)c1 (configuration not stated) [Sodium Danshensu] | 0.931 |
| CC(C)(O)[C@@H]1CC[C@](C)([C@H]2[C@@H](O)C[C@@]3(C)[C@@H]4C[C@H](O)[C@H]5C(C)(C)[C@@H](O[C@@H]6OC[C@@H](O)[C@H](O)[C@H]6O[C@@H]6O[C@H](CO)[C@@H](O)[C@H](O)[C@H]6O)CC[C@@]56C[C@@]46CC[C@]23C)O1 [Astragaloside III] | 0.988 |
| C[S+]([O-])c1ccc(-c2nc(-c3ccc(F)cc3)c(-c3ccncc3)[nH]2)cc1 (configuration not stated) | 0.92 |
| CC(=O)c1ccc(S(=O)(=O)NC(=O)NC2CCCCC2)cc1 [Acetohexamide] | 1.12 |

| Compound | normalised indicator fluorescence |
| --- | --- |
| O=c1c(O)c(-c2cc(O)c(O)c(O)c2)oc2cc(O)cc(O)c12 [Myricetin] | 0.0645 |
| OC[C@H]1O[C@@H](Oc2ccc(O)cc2)[C@H](O)[C@@H](O)[C@@H]1O [Arbutin] | 1.25 |
| CCOc1cc(C(=O)N2CCC(N3CCN(C)CC3)CC2)ccc1Nc1ncc2c(n1)N(C1CCCC1)c1ccccc1C(=O)N2C | 1.03 |
| C[C@H]1[C@H](C)CC[C@]2(C(=O)O)CC[C@]3(C)C(=CC[C@@H]4[C@@]5(C)C[C@@H](O)[C@H](O)[C@@](C)(CO)[C@@H]5CC[C@]43C)[C@H]12 [Asiatic acid] | 0.985 |
| Oc1ccc(OC2CCCCO2)cc1 (configuration not stated) [Deoxyarbutin] | 0.988 |
| CN(C)CCCN1c2ccccc2CCc2ccc(Cl)cc21 [Clomipramine hydrochloride] | 1.13 |
| CC(C)N(CCCCOCC(=O)NS(C)(=O)=O)c1cnc(-c2ccccc2)c(-c2ccccc2)n1 [Selexipag] | 1.13 |
| C/C1=C/CC[C@H](C)C(=O)C[C@@H](C(C)C)C(=O)C1 [Curdione] | 1.1 |
| Cc1c(C)c2c(c(C)c1O)CCC(C)(C(=O)O)O2 (configuration not stated) [Trolox] | 1.07 |
| COC1=C(OC)C(=O)C(CCCCCCCCCCO)=C(C)C1=O [Idebenone] | 1.12 |
| [I-].[K+] [Potassium iodide] | 1.29 |
| CC1=NN(c2ccccc2)C(=O)C1 [Edaravone] | 1.32 |
| Nc1ncnc2c1ncn2[C@@H]1O[C@H](CO)[C@@H](O)[C@@H]1O [Vidarabine] | 1.17 |
| Nc1c(Br)cc(Br)cc1CN[C@H]1CC[C@H](O)CC1 [Ambroxol] | 0.984 |
| Oc1cc(O)c2c(c1)O[C@H](c1ccc(O)c(O)c1)[C@@H](O)C2 [Cianidanol] | 1.17 |
| COc1nc(-c2ccc3c(c2)OCO3)n(-c2ccc(NC(=O)CSc3ccccc3)cc2)n1 [SecinH3] | 0.816 |
| COc1ccc(O)cc1 [4-Methoxyphenol] | 1.27 |
| Oc1ccc(OCc2ccccc2)cc1 [Monobenzone] | 1.21 |
